# Only some compounds are listed: those with a hit (about 4.3% of all), similar ones and a draw of the others.
# HSF1 inhib – HSF1 inhibition; NIH3T3-HGL HSE-luciferase, MG132-induced, luminescence 8 h; stronger effect = lower value; activity change, negative = inhibition, % at 7.5 µM (by protocol); actives 0.77% (n = 300,000);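 active means more than half of replicate wells show activity change below -50%, luminescence cut by over half; inconclusive means some wells, but at most half, below -50%; inactive means no replicate well below -50%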;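 further: luciferase reports HSF-1 transcriptional activity via heat shock element; 0% = median of DMSO wells and -100% = zero luminescence signal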
# Wnt bcat act – activates Wnt/beta-catenin signaling in a reporter cell assay | actives 1.2% (n = 300,000) | activation, % at 9.35 µM | AID 743398 | activator, plate reader; in the data active means activation above about 30%, passing the limit was not always enough; inconclusive means no clear call, values can overlap the other calls;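 further: 0% = neutral control wells and 100% = positive control wells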
# SMARCA2 activ – activators of SMARCA2 function; MG213 cells, MMTV-luciferase reporter, dexamethasone, overnight; activation, % at 9.1 µM; actives 1% (n = 370,000); in the data active means activation above about 7.8%;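 further: 0% = vehicle wells and 100% = reference activator wells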
# MITF act – MITF TRPM1 promoter activation in melanoma cells; actives 0.75% (n = 300,000); SK-MEL-5 TRPM1-promoter luciferase, 24 h; % of positive control, neutral wells = 0; activation, % at 12.5 µM; AID 588334;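 active means mean activation of at least 80% with every replicate also reaching 80%; inconclusive means mean reaches 80% but some replicate falls short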;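 further: 0% = neutral control wells and 100% = parthenolide positive control wells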
# HSF1 activator – increases HSF-1 driven luciferase reporter signal | NIH3T3-HGL HSF-1 luciferase reporter, MG132, 8 h; 100% = twice DMSO control signal | activation, % at 9 µM | actives 1.7% (n = 300,000) | AID 504408;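 active means mean replicate activation of at least 50% with a set share of replicates each reaching 50%; inconclusive means only one of those two conditions met; inactive means mean below 50% and too few replicates reaching it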;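 further: 0% = median of the neutral control wells and 100% = twice that signal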
# esBAF inh – SWI/SNF esBAF complex inhibition. mouse ES cells, Bmi1-luciferase knock-in reporter, 24 h; 100% = twice the neutral-well signal. reporter increase, % at 12.5 µM. actives 2% (n = 350,000); in the data active means activation above about 40%; inconclusive means no clear call, values can overlap the other calls;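 further: 0% = median of the plate's neutral control wells and 100% = double that signal; a rise in the Bmi1 reporter signal indicates esBAF inhibition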
# The depositor's hits bear a star; ? = inconclusive; . = not tested or not shown.
SMILES,HSF1 inhib,Wnt bcat act,SMARCA2 activ,MITF act,HSF1 activator,esBAF inh
CN(C)c1ccc(NC(=O)CN2CCc3ccccc3C2)cc1,2,5,7,46,10,44*
C[C@@H]1CN([C@H](C)CO)C(=O)c2cc(-c3ccccc3F)cnc2O[C@@H]1CN(C)Cc1cccc(F)c1,.,.,.,.,.,-3
COc1ccc2[nH]cc(C(=O)CCl)c2c1,-5,1,-7,-91,-24,-7
Cc1ccc(N(CCCCN2C(=O)c3ccccc3C2=O)C(=O)c2cccc([N+](=O)[O-])c2)cc1,35,.,-1,-2,70*,-1
C=CCNc1nc(C(=O)OCC(=O)Nc2ccc(S(N)(=O)=O)cc2)cs1,4,2,0,-7,-3,-6
O=C(Sc1cccc2cccnc12)c1ccc(F)cc1,.,.,-13,.,.,.
C/C(=N\NC(=O)c1ccc(Br)cc1)c1ccccc1,4,.,2,54,9,47*
C/C(=N\O)C1CCCCC1,-57*,.,.,.,-66,.
C[C@H](CO)N1C[C@H](C)[C@H](CN(C)C(=O)c2ccncc2)OCc2cn(nn2)CCCC1=O,.,.,.,.,.,-2
CC=Cc1ccc2n(c1=O)C[C@@H]1[C@@H](CO)[C@H](C(=O)NCC)N(CC3CCOCC3)[C@H]21 (mixture of isomers),.,.,.,.,.,2
Cc1ccc(S(=O)(=O)N2CC[C@@H]3[C@H](CO)N(C)c4ccc(C#Cc5cccnc5)cc4[C@@H]32)cc1,.,.,.,.,.,9
C=CCN(C(=O)Cc1cccs1)c1nc(-c2ccc(S(C)(=O)=O)cc2)cs1,1,-3,-4,53,5,15
COc1cccc(OC)c1C(=O)NNC(=O)c1cccc(COc2ccc3c(c2)CCC3)c1,-57*,?,4,.,-58,-19
Cc1c(C=O)c2cc(OCc3ccccc3)ccc2n1C,27,16,0,.,34,70*
COc1ccc(/C=N/Nc2ccc(C(=O)O)cc2)c(OC)c1OC,0,13,2,124*,1,91*
CC(C)[C@H](NC(=O)NCCc1ccccc1)C(=O)O,-2,.,0,0,-17,-5
O=C(NCCc1ccccc1)c1ccc(-c2cccnc2)c2ccoc12,.,18,1,.,.,44*
Cc1noc(C)c1S(=O)(=O)N(C)C[C@@H]1OCCCC[C@H](C)Oc2ccc(NC(=O)NC3CCCCC3)cc2C(=O)N([C@H](C)CO)C[C@H]1C,.,.,.,.,.,-3
O=C(NC[C@@H]1N[C@@H](CO)[C@H]1c1ccc(C2=CCCCC2)cc1)c1ccccc1,.,.,.,.,.,-3
COc1cc(OC)c(N(C)S(=O)(=O)c2cccc(C(=O)Nc3nnc(C4CC4)s3)c2)cc1Cl,73,0,-3,11,131*,-1
CN(Cc1ccccc1)c1nc(-c2ccc([N+](=O)[O-])cc2)nc2ccccc12,-8,.,-3,3,-8,0
COc1ccc(-c2cc3ccccc3[nH]2)cc1,21,54*,3,?,19,39
COc1ccccc1NC1=C(Cl)C(=O)N(C2CCCCC2)C1=O,-85*,-3,-1,6,-87,6
C[C@@H]1CN([C@H](C)CO)C(=O)c2cc(NC(=O)Nc3ccc(C(F)(F)F)cc3)ccc2O[C@@H](C)CCCCO[C@@H]1CN(C)Cc1ccccc1,.,.,.,.,.,-9
C=CCSc1nc(-c2ccc(OC)cc2)c(C#N)c(=O)n1CC=C,20,-1,-4,-1,65*,.
SMILES,HSF1 inhib,Wnt bcat act,SMARCA2 activ,MITF act,HSF1 activator,esBAF inh
Cc1ccc2[nH]c(=O)c(CN(CCCO)C(C)c3nnnn3Cc3ccco3)cc2c1 (stereo not given),-5,-9,-4,0,4,.
COc1ccc(S(=O)(=O)Nc2ccc3c(c2)C(=O)N([C@@H](C)CO)C[C@H](C)[C@@H](CN(C)S(=O)(=O)c2cn(C)cn2)OCCCC[C@H](C)O3)cc1,.,.,.,.,.,-4
N=c1sccn1CC(=O)Nc1cc(Cl)ccc1Oc1ccccc1,49,.,.,.,79*,-17
CCOc1cccc(C(=O)NC(=S)Nc2ccccc2)c1,0,5,5,93*,24,.
S=c1[nH]c(-c2ccccc2)cn1/N=C/c1ccncc1,-2,-1,-2,8,3,16
CCc1sc(N2C(=O)C3C4CCC(C4=C(C)C)C3C2=O)nc1-c1ccccc1 (stereo not given),-1,.,-1,-4,0,54*
C[C@@H]1CN([C@H](C)CO)C(=O)CCCn2nncc2CO[C@@H]1CN(C)C(=O)Nc1cccc(Oc2ccccn2)c1,.,.,.,.,.,3
CCOC(=O)c1ccc(NC2=CC(=O)C(=O)c3ccccc32)cc1,-5,.,-1,-75,-7,17
COc1ccc(CCNC(=O)c2cccc([N+](=O)[O-])c2)cc1OC,-87*,-1,-1,4,-88,.
CC(C)NC(=O)N1[C@H](CO)[C@H]2c3ccccc3N(C(=O)Nc3ccccc3)C[C@H]21,.,.,.,.,.,29
COc1cc2c3c(c1OC)C1(C=CC(=O)C=C1)CC3N(C(=O)c1ccccc1)CC2 (stereo not given),25,.,-1,-1,55*,5
Cc1ccccc1Oc1nc2c(C)cccn2c(=O)c1/C=C(\C#N)C(=O)NC1CCS(=O)(=O)C1 (stereo not given),43,6,1,.,72*,.
C/C(=N\NC(=O)c1ccc(C)cc1C)c1ccc2c(c1)Nc1ccccc1S2,-2,8,11*,8,-1,37
C[C@H](CO)N1C[C@H](C)[C@@H](CN(C)C(=O)c2ccc3c(c2)OCO3)Oc2cc(-c3ccccc3)ccc2S1(=O)=O,.,.,.,.,.,-1
Cc1ccc(S(=O)(=O)N(C)C[C@@H]2Oc3ccc(NC(=O)CCC(F)(F)F)cc3CC(=O)N([C@H](C)CO)C[C@@H]2C)cc1,.,.,.,.,.,-2
NC(=O)c1c(NC(=O)c2ccccc2)sc2c1CCc1ccccc1-2,40,.,6,35,74*,.
Cc1ccc(OCCn2c(=O)sc3ccccc32)cc1,36,23,7,92*,27,76*
C[C@@H]1CN([C@@H](C)CO)C(=O)c2cc(NS(C)(=O)=O)ccc2O[C@H]1CN(C)Cc1ccc(-c2ccccc2)cc1,.,.,.,.,.,-1
CCCCC(=O)N1CCN(c2nc3ccc(F)cc3s2)CC1,20,1,-3,35,?,12
O=c1c2ccccc2nc2c3ccccc3cnn12,3,10,5,48,9,74*
CC(=O)Nc1nc2c(C)cc(NC(=O)C3CCCCC3)cc2s1,14,-1,1,.,35,60*
C#Cc1ccc(CN2CCC(C(=O)Nc3ccc(Oc4ccccc4)nc3)CC2)cc1,7,-2,-8,-29,21,-15

# From PubChem
